HepG2 tox – kills HepG2 cells in TGF-b inhibitor counter-screen; HepG2 CAGA-GFP viability, ATP luminescence, 18 h; Potency, µM (doses to about 46.1 µM), hits mostly cytotoxic; 0.76% of 410,000 active
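HepG2 CAGA-GFP cells (1000/well, DMEM with 1% FBS) received compound, then TGF-beta at 500 pg/mL final, and were incubated 18 hours at 37 degrees C. Viability was read by CellTiter-Glo luminescence. Media-only wells were set as complete cell-killing and DMSO as no toxicity.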
TGFb SMAD3 inh – inhibitors of TGF-b signaling. HepG2 CAGA-GFP TGF-b/SMAD3 reporter, GFP fluorescence, 18 h; TGF-beta stimulated, 500 pg/mL final. Potency, µM (top dose mostly 46.1 µM), actives largely listed as inhibitors. 1.2% of 410,000 active. AID 588855; note: nearly all actives have a fitted effect of over 65% in size
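Cell-based qHTS in HEPG2 carrying a CAGA-GFP Smad reporter; compounds added before 500 pg/mL final TGF-beta, 18 h incubation at 37 degrees C, GFP fluorescence quantified per cell by imaging cytometry.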
ATXN2 expr inh – ATXN2 expression inhibition; HEK-293 ATXN2-luciferase reporter, luminescence, 24 h; Potency, µM (titrated, usually from 57 µM), most hits filed as inhibitors; 0.72% of 360,000 active; note: nearly all actives have a fitted effect of over 55% in size
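qHTS (up to 57 uM final) was run with 24 h compound exposure of reporter cells at 37 °C. Each well was multiplexed: SteadyGlo luminescence measured ATXN2-luciferase expression after a fluorogenic Gly-Phe-AFC viability readout (25 uM final).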
LDHA inh – inhibitors of human lactate dehydrogenase A. purified LDHA, NADH/diaphorase-resazurin fluorescence; active compounds read low. activity change, % (values are at about 110 or 230 µM). 0.15% of 480,000 active; in the data active = activity change below about -30%; inconclusive = mostly about -25% to -30%
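Resorufin fluorescence (ex540/em590), read at 0 and 20 min after diaphorase/resazurin addition, reports the NADH left after a 5 min room-temperature reaction of 2 nM human LDH5 with 0.06 mM NADH and 0.2 mM pyruvate.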
IDH1 R132H inh – inhibitors of human mutant IDH1 R132H; O75874; IDH1-R132H enzyme, NADPH consumption, diaphorase/resazurin fluorescence; Potency, µM (highest dose often 76.6 µM), actives largely listed as inhibitors; 0.093% of 390,000 active; note: nearly all actives have a fitted effect of over 65% in size
Target sequence (O75874 whole entry R132H, stated change not applied): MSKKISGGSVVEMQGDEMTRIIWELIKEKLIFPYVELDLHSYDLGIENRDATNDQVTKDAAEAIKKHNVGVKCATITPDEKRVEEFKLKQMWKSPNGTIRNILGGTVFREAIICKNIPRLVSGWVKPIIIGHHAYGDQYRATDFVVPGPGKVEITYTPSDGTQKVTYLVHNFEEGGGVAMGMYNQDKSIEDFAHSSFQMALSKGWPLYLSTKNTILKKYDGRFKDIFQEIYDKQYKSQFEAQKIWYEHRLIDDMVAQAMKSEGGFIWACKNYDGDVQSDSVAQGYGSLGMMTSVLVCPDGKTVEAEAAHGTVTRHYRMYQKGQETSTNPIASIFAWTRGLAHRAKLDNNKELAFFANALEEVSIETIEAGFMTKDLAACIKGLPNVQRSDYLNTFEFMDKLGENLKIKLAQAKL
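IDH1-R132H (0.5 ug/mL dispensed) in pH 7.5 Tris buffer was preincubated 30 min with compound, then given a substrate mix of 0.016 mM NADPH and 2 mM alpha-KG for 80 min at room temperature; remaining NADPH was read by diaphorase/resazurin fluorescence.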
S2 tox – cell viability loss in ATXN counter-screen; S2 cells (HEK-293 line with an ATXN2-luciferase reporter) viability, CellTiter-Fluor protease fluorescence, 24 h; Potency, µM (series often up to 56.7 µM), actives largely listed as cytotoxic; 0.49% of 400,000 active; note: nearly all actives have a fitted effect of over 40% in size
Large screens that a line does not name were inactive; ! = a repeat was not active. Only some compounds are listed: those with a hit (about 2.2% of all), similar ones and a draw of the others. Unless noted, calls come from the whole dose curve; as a rule, active = well fitted curve in the direction sought with a large enough effect; inconclusive = small, poorly fitted or top-dose-only effect, or another doubt; inactive = no such curve, though single readings can be large; an effect the other way counts as inactive or inconclusive.

CC(C)c1ccc(NC(=O)Nc2nc(C(N)COCc3ccccc3)cs2)cc1 (configuration not stated)	HepG2 tox 10µM, TGFb SMAD3 inh 11µM, ATXN2 expr inh inconclusive, S2 tox inconclusive (no result: IDH1 R132H inh)
CC1CCCC(C)N1CCCNC(=O)c1cc2c(s1)-c1ccccc1OC2 (configuration not stated)	HepG2 tox 14.1µM, TGFb SMAD3 inh inconclusive, ATXN2 expr inh inconclusive
O=C1Cc2cc(S(=O)(=O)N3CCN(c4ccc(Br)cc4)CC3)ccc2N1	none (no result: HepG2 tox, TGFb SMAD3 inh, ATXN2 expr inh, IDH1 R132H inh, S2 tox)
CC1(COc2ccc3c(c2)ncn3-c2ccc3cccc(N4CCC(N)CC4)c3n2)COC1	ATXN2 expr inh 12µM (no result: HepG2 tox, TGFb SMAD3 inh, LDHA inh, IDH1 R132H inh, S2 tox)
CCOc1ccccc1N1CC(c2nc3ccccc3n2CCOc2ccc(C(C)(C)C)cc2)CC1=O (configuration not stated)	S2 tox inconclusive
Cc1c(C)n(Cc2ccccc2)c2ccc(C(=O)N3CCN(c4ccccc4)CC3)cc12	none (no result: ATXN2 expr inh, S2 tox)
CCOC(=O)c1[nH]cnc1N=Nc1c(O)ccc2ccccc12	ATXN2 expr inh 11.2µM, S2 tox 10µM
COC(=O)NCCc1ccncc1	none (no result: HepG2 tox, TGFb SMAD3 inh, ATXN2 expr inh, IDH1 R132H inh, S2 tox)
CCOC(=O)Nc1ccc2c(c1)N(C(=O)CCN(CC)CC)c1ccccc1S2=O (configuration not stated)	TGFb SMAD3 inh 14.1µM, S2 tox inconclusive
CCc1ccc(N2CC(c3nc4ccccc4n3Cc3ccccc3C)CC2=O)cc1 (configuration not stated)	TGFb SMAD3 inh 10µM, ATXN2 expr inh inconclusive, S2 tox inconclusive
Cc1ccc(NC(=O)c2ccc3c(=O)n4nc(Nc5ccccc5C)sc4nc3c2)cc1C	HepG2 tox 2.82µM, TGFb SMAD3 inh inconclusive
Cc1ccsc1/C=N/Nc1nc(=O)[nH]nc1C	HepG2 tox 11.2µM, TGFb SMAD3 inh inconclusive, ATXN2 expr inh inconclusive
O=C(N/N=C/c1cn(-c2cccs2)nc1-c1ccccc1)c1ccccc1Br	none
Cc1ccc(SCc2[nH]nc3c2C2(CCSCC2)C(C#N)=C(N)O3)cc1	none
CCOc1cc(OCC)cc(C(=O)Nc2cccc(-c3nc4ccccc4[nH]3)c2)c1	HepG2 tox 14.1µM, TGFb SMAD3 inh inconclusive, S2 tox inconclusive
CCCCC/C(=N\NC(=O)Nc1ccccc1)c1ccccc1	none
O=C(Nc1nc(-c2ccccn2)cs1)c1ccc(-c2ccccc2F)o1	TGFb SMAD3 inh 14.1µM, ATXN2 expr inh inconclusive, S2 tox inconclusive
Cc1cc(Br)ccc1NC(=O)c1nc2ccccc2nc1N1CCCC1	none (no result: HepG2 tox, TGFb SMAD3 inh, ATXN2 expr inh, IDH1 R132H inh, S2 tox)
Cc1ccc(C#CC[N+]2(CC#Cc3ccc(C)cc3)CCCCC2)cc1	TGFb SMAD3 inh 20µM, ATXN2 expr inh inconclusive, S2 tox inconclusive
COc1ccc(-c2cc(C(=O)N/N=C/c3ccc4c(c3)OCO4)c3ccccc3n2)c(OC)c1	HepG2 tox 11.2µM
COc1ccc(CN(C(=O)Nc2ccc(C)c(F)c2)C2CCN(C(C)=O)CC2)cc1	none
Nc1nccc(-c2ccc(-n3cccc3)cc2)n1	none
NC(=O)c1c(OCc2c(F)cc(Br)cc2F)nsc1NC(=O)NCCCCN1CCCC1	ATXN2 expr inh 31µM (no result: HepG2 tox, TGFb SMAD3 inh, LDHA inh, IDH1 R132H inh, S2 tox)
Cc1ccc(NC(=O)CCc2nc3ccccc3s2)c(O)c1	none (no result: ATXN2 expr inh)
COc1ccc(C(=O)Cn2c(C(=O)/C=C/c3ccccc3)nc3ccccc32)cc1	ATXN2 expr inh 22.4µM, S2 tox inconclusive
Fc1cccc(CCN2CCNC[C@H]2Cc2cccc3ccccc23)c1	HepG2 tox 16µM, TGFb SMAD3 inh 16µM, S2 tox inconclusive
CCOC(=O)CN1C(=O)C(Sc2n[nH]c(-c3ccc(C)cc3)n2)CCc2ccccc21 (configuration not stated)	none
N#Cc1ccc(C(=O)NC2CCCc3ccccc32)cc1 (configuration not stated)	S2 tox inconclusive
COc1ccc2cc(C(c3nnnn3Cc3ccccc3)N3CCCCCC3)c(=O)[nH]c2c1 (configuration not stated)	none
CC(=O)Nc1nnc(CSCc2ccccc2F)s1	HepG2 tox 7.94µM
CCN(CC)c1ccc(C(=C2C=CC(=[N+](CC)CC)C=C2)c2cc(S(=O)(=O)O)ccc2S(=O)(=O)[O-])cc1	ATXN2 expr inh 11.2µM, S2 tox inconclusive (no result: HepG2 tox, TGFb SMAD3 inh, LDHA inh, IDH1 R132H inh)
O=C1C2CCc3ccccc3C2N1c1ccccc1 (configuration not stated)	none
Cc1cccc(S(=O)(=O)c2cn(Cc3ccccc3)c3cc(N4CCCCC4)c(F)cc3c2=O)c1	none (no result: ATXN2 expr inh, S2 tox)
Cc1ccc(C)c(C(=O)CCC(=O)N2CCN(c3cccc(C(F)(F)F)c3)CC2)c1	TGFb SMAD3 inh 11.2µM
Cc1cc(S(=O)(=O)N2CCOCC2)ccc1OCC(=O)NCCCn1ccnc1	none
Cc1cc(C)nc(NS(=O)(=O)c2ccc(NC(=O)C3CC(=O)N(c4ccccc4)C3)cc2)n1 (configuration not stated)	none
O=C(O)C1=CC[C@@H](c2ccc(Cl)cc2)N(S(=O)(=O)c2ccc(Cl)cc2)[C@H]1c1ccc(Br)cc1	TGFb SMAD3 inh 12.6µM, IDH1 R132H inh inconclusive
CCN1CCCC1CN(Cc1cc2ccc(C)cc2[nH]c1=O)C(=S)Nc1ccc(OC)cc1 (configuration not stated)	HepG2 tox 13µM, TGFb SMAD3 inh inconclusive, S2 tox inconclusive
Cc1c2cnn(CC(=O)NCCN3CCOCC3)c(=O)c2c(C)n1Cc1ccccc1	none
Cc1cc(OCCn2c(C3CC(=O)N(Cc4ccc(F)cc4)C3)nc3ccccc32)ccc1Cl (configuration not stated)	TGFb SMAD3 inh 13µM, ATXN2 expr inh inconclusive (no result: S2 tox)
COc1ccc(OC)c(CN2CCN(Cc3ccc(OC)c(OC)c3OC)CC2)c1	none (no result: ATXN2 expr inh)
COC(=O)c1[nH]c(C)c(/C(O)=C2\C(=O)C(=O)N(CCCn3ccnc3)C2c2ccncc2)c1C (configuration not stated)	none (no result: HepG2 tox, TGFb SMAD3 inh, ATXN2 expr inh, IDH1 R132H inh, S2 tox)
CCOC1=C2[C@@H](CN(S(=O)(=O)c3ccc(C)cc3)[C@H]2c2ccccc2Cl)[C@H]2C(=O)N(Cc3ccccc3)C(=O)[C@H]2C1	TGFb SMAD3 inh inconclusive, S2 tox inconclusive (no result: IDH1 R132H inh)
COc1ccc(CN2CCN(CCSc3ccc(C)cc3)CC2)c(OC)c1OC	TGFb SMAD3 inh inconclusive, LDHA inh -37.5, S2 tox inconclusive (no result: ATXN2 expr inh)
CCOc1ccc(Nc2nc(N)nc(CSC(=S)N3CCN(c4ccccc4)CC3)n2)cc1	none (no result: S2 tox)
Oc1ccc(NCc2ccccc2OCc2ccccc2F)cc1	HepG2 tox 11µM!, TGFb SMAD3 inh 10µM!, ATXN2 expr inh inconclusive, S2 tox inconclusive
CC(C)=CCC/C(C)=C/CNC(=O)C[C@H]1C[C@H](C(=O)N(C(C)C)C(C)C)[C@@]2(C)c3[nH]c4cc(-c5ccco5)ccc4c3CCN2C1=O	TGFb SMAD3 inh 13µM, ATXN2 expr inh inconclusive, S2 tox inconclusive
Cc1cc(Nc2cnc3ccccc3n2)n(-c2ccccc2)n1	TGFb SMAD3 inh inconclusive
C/C=C(\C)C(=O)OC1[C@H](OC(C)=O)C2(CO)C(CC1(C)C)C1=CCC3C4(C)CCC(O[C@@H]5O[C@H](C(=O)O)[C@@H](O[C@@H]6O[C@H](CO)[C@@H](O)[C@H](O)[C@H]6O)[C@H](O)[C@H]5O[C@H]5O[C@H](CO)[C@@H](O)[C@H](O)[C@H]5O)[C@](C)(CO)C4CCC3(C)[C@]1(C)C[C@H]2O (some centres not stated)	TGFb SMAD3 inh 4.5µM, ATXN2 expr inh 8.9µM, S2 tox 14µM (no result: IDH1 R132H inh)
COc1ccc(S(=O)(=O)NC(C)C(=O)NCc2cccnc2)cc1OC (configuration not stated)	none
COc1ccccc1OCC(=O)Nc1ccc(C(=O)Nc2ccccc2C(=O)O)cc1	none (no result: ATXN2 expr inh)
